Among the data in PubChem BioAssay (NCI) are growth values, retold here.

Holding throughout (experiment): NCI-60 one-dose screen, 48 h (100 = growth as untreated, 0 = no growth, -100 = all killed)
What all share (settings): 10 µM unless noted

Test [1] concerns HCT-15 colon.
Test [2] relates to HT29 colon.
Test [3] concerns SNB-75 CNS.
The subject of test [4] is SNB-19 CNS.
In test [5] the test system is U251 CNS.
Test [6] concerns PC-3 prostate.
In test [7] the test system is SK-MEL-5 melanoma.
Test [8] relates to UACC-62 melanoma.
Test [9] relates to LOX IMVI melanoma.
Test [10] concerns SK-MEL-28 melanoma.
In test [11] the test system is SK-MEL-2 melanoma.
Test [12] concerns EKVX NSCLC.
The subject of test [13] is SN12C renal.
For test [14], the system named is UO-31 renal.
Test [15] deals with TK-10 renal.
Test [16] relates to ACHN renal.
Test [17] concerns CAKI-1 renal.
In test [18] the test system is CCRF-CEM leukemia.
Test [19] relates to MOLT-4 leukemia.
Test [20] relates to A498 renal.

Compounds without any hit were thinned out: in the full panel of roughly 83,000, 20% have a hit.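 In brief: 96-well plates, 48 h treatment, single concentration, percent growth endpoint.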 Unmarked numbers belong to inactive results. The source made the active and inactive calls. How the source made its calls: active means growth percent below 10; inactive means the rest.

As to `N#C/C(=C\c1ccc(Br)cc1)n1nnc2cc(Cl)c(Cl)cc21`, the growth in test [1] is 14%; in test [2], 9.9% (active); in [3] it was 25.5%; in test [4], 47.7%; in test [5], 23.4%; in [6] it was 33.5%. Besides, the growth in [7] was 43.3%; in test [8] it was 46.7%; in [9], -9.55% (active); in test [10] it was 51.4%; in [11] it was 33.9%; in test [12], 59.6%. Also, the growth in [13] was 35%; in test [14], 35.1%; in [15], 59.6%; in test [16], 41%; in test [17], 21.9%; in test [18] it was 8.21% (active). Moreover, in test [19], the growth is 6.13% (active).
As for `O=C(/C=C/C12c3ccccc3C(c3ccccc31)C1C(=O)N(c3ccc(Cl)cc3)C(=O)C12)c1ccccn1` (configuration not stated), the growth was -35% (active) in test [1]; 1.52% (active) in test [2]; -18.7% (active) in [3]; -71.9% (active) in test [4]; -48.3% (active) in [5]; -19.8% (active) in test [6]. For the same molecule, the growth was -83.5% (active) in [7]; -44.6% (active) in test [8]; -89.4% (active) in [9]; -12.4% (active) in test [10]; -19.2% (active) in [11]; -34.8% (active) in test [12]. The growth in test [13] was -44.8% (active); in [14] it was -98.5% (active); in test [15] it was -33.4% (active); in test [16], -35.4% (active); in [17], -9.86% (active); in test [18] it was 13.1%. In addition, the growth in test [19] was 20%.
As to `Cc1cc(-c2ccc(N(C)C)cc2)c2sc(=O)[nH]c2n1`, the growth was 29.4% in test [1]; 70% in test [2]; 53.2% in [3]; 55.7% in test [4]; 50.2% in test [5]; 80.8% in test [6]. For the same molecule, the growth in test [7] is 33.3%; in [8], 42.5%; in test [9], 51.6%; in test [10] it was 69%; in test [11], 56%; in [12] it was 77.5%. The growth is 76.7% in test [13]; 55.3% in [14]; 97.7% in test [15]; 83.2% in test [16]; 46.9% in test [17]; 60% in test [18]. In addition, the growth in test [19] was 63.2%.
As to `C/C(Cc1ccc(Cl)cc1)=C(/c1ccc(Cl)cc1)c1ccc(OCCN(C)C)cc1`, the growth is 2.19% (active) in test [1]; 8.12% (active) in test [2]; 68.7% in [3]; 69.4% in test [4]; 38.2% in [5]; 58.1% in test [6]. In addition, the growth in test [7] is 67.5%; in test [8], 82%; in test [9] it was -88% (active); in test [10], 84.4%; in [11], 109%; in test [12], 81.8%. Further, the growth in test [13] was 47.9%; in test [14], 65%; in test [15] it was 82.9%; in test [16], 82.8%; in [17], 54.6%; in [20], 80.8%. Besides, the growth in [19] was 31.7%.
As to `O=c1cc(-c2ccc(OCc3ccccc3)cc2)oc2c(I)c(OCc3ccccc3)cc(OCc3ccccc3)c12`, the growth in test [1] was 104%; in test [2], 105%; in test [3] it was 79.7%; in [4] it was 104%; in test [5], 90.1%; in [6], 94.7%. Besides, the growth is 85.1% in [7]; 90.3% in test [8]; 101% in test [9]; 107% in test [10]; 113% in test [11]; 109% in test [12]. Besides, the growth in [13] was 101%; in test [14], 80%; in test [15] it was 96.5%; in [16] it was 98.5%; in [17] it was 84.2%; in [18] it was 97.8%. Also, the growth in [19] was 113%.
Take `CCCN1CCN(c2ccc3nc(-c4ccc5nc(-c6ccc(OCC)c(OCC)c6)[nH]c5c4)[nH]c3c2)CC1`: the growth in [1] was 5.97% (active); in [2] it was -31.3% (active); in [3] it was -77.9% (active); in [4], -39.7% (active); in test [5], -71.9% (active); in test [6], -40.6% (active). In addition, the growth in [7] was -93.9% (active); in test [8], -85% (active); in [9] it was -84.3% (active); in test [10], -86.6% (active); in [11], -73.9% (active); in test [12] it was -3.15% (active). Moreover, the growth is -37.5% (active) in test [13]; 47.2% in test [14]; -0.902% (active) in [15]; -28.9% (active) in test [16]; -18.9% (active) in test [17]; 5.88% (active) in test [18]. The growth in test [19] is 3.28% (active).
`O=C1NC(=S)S/C1=C\N1N=C(c2ccc(Cl)cc2)CC1c1ccc(F)cc1` (configuration not stated): the growth in test [1] is 78.5%; in [2], 85.5%; in test [3], 76.1%; in test [4], 81.7%; in [5], 68.7%; in test [6], 81.6%. In addition, the growth is 77.8% in test [7]; 73.6% in test [8]; 80.6% in test [9]; 103% in test [10]; 95.5% in [11]; 76% in test [12]. Besides, the growth in test [13] was 96.5%; in [14], 60.1%; in test [15], 101%; in test [16], 87.2%; in test [17] it was 85.4%; in test [18] it was 65.5%. In addition, the growth in test [19] was 45.1%.
Take `Cl.[Pt].[c-]1ccccc1-c1ccccn1.c1ccc(P(c2ccccc2)C([PH+](c2ccccc2)c2ccccc2)[PH+](c2ccccc2)c2ccccc2)cc1`: the growth was 7.95% (active) in test [1]; 10.4% in [2]; 7.24% (active) in test [3]; 27.6% in test [4]; 10.7% in test [5]; 9.46% (active) in test [6]. Moreover, the growth in test [7] is -87.3% (active); in test [8], 16.8%; in test [9], 12.1%; in test [10] it was 34%; in test [11] it was -2.53% (active); in [12], 10.8%. Also, the growth was 9.75% (active) in test [13]; -0.14% (active) in test [14]; 21.1% in test [15]; 4.96% (active) in test [16]; -5.66% (active) in test [17]; 14.5% in test [18]. The growth in test [19] was 13.8%.
